D1 ag: Allosteric Agonists of the Human D1 Dopamine Receptor: qHTS | D(1A) dopamine receptor (Homo sapiens), P21728 | HEK293 T-REx D1 cells, calcium flux, agonist mode | activation, % at 2 µM | 360,000 tested, 1% active; further: 0% is about no effect
Target sequence (P21728 whole entry, looked up): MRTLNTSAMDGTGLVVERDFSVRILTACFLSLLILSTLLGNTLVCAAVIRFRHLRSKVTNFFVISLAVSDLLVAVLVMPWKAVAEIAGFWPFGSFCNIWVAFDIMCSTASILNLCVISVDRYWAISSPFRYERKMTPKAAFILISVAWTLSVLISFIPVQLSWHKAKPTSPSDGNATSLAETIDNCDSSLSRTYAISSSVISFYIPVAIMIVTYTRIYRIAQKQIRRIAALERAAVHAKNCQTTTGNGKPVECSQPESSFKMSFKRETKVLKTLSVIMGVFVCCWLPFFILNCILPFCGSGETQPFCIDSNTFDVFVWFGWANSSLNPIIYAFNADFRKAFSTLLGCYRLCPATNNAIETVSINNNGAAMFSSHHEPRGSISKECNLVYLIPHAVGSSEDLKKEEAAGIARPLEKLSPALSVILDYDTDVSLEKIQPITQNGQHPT
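Inducible HEK293 T-REx D1 cells, force-coupled to calcium signalling, were plated at 4000 cells/well with tetracycline and held overnight at 30 C. After no-wash calcium dye loading, compound-evoked calcium rise over 180 s flagged agonists.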
TRHR enhancer: qHTS for Small Molecule Agonists and Allosteric Enhancers of Human TRH Receptor: Primary Screen for Enhancers | 360,000 tested, 0.66% active | enhancement, % at 2 µM | Thyrotropin-releasing hormone receptor (Homo sapiens), P34981 | TRHR cells, fluo-8 calcium fluorescence, EC20 TRH enhancement | AID 493056, 2011; in the data active means enhancement above about 30%; further: 0% is about no effect
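TRHR-expressing cells loaded with fluo-8 calcium dye were read kinetically (ex 480/em 530) during compound addition, then stimulated with an EC20 of TRH (10 nM final). Enhancement of the Gq-mediated intracellular calcium response was scored.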
D1 antag: Antagonist of Human D 1 Dopamine Receptor: qHTS; D(1A) dopamine receptor (Homo sapiens), P21728; HEK293 TREx D1 cells, calcium flux, dopamine EC80; stronger effect = lower value; activity change, negative = inhibition, % at 10 µM; 360,000 tested, 3.2% active; in the data active means activity change below about -30%; further: on the % scale 0 is the no-effect control and ±100 the full control effect
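Tetracycline-induced HEK293 T-REx cells with force-coupled D1 receptor were loaded with a no-wash calcium dye. Compound was added after a 10 s baseline and read kinetically for 180 s; EC80 dopamine was then added and calcium flux followed another 180 s.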
LDHA block: qHTS assay for inhibitors of human lactate dehydrogenase. L-lactate dehydrogenase A chain (Homo sapiens), P00338. purified LDHA, NADH/diaphorase-resazurin fluorescence; stronger effect = lower value. activity change, % (values are at about 110 or 230 µM). 480,000 tested, 0.15% active. AID 1347041, 2019; in the data active means activity change below about -30%;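 further: plate controls were DMSO wells for no effect and wells without enzyme for full effect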
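LDH5 2 nM; NADH 0.06 mM, pyruvate 0.2 mM; 200 mM Tris pH 7.4, EDTA, Tween-20; 5 min RT. Detection: diaphorase 0.133 mg/mL + resazurin 37 µM, fluorescence ex540/em590 at 0 and 20 min; normalized to enzyme-free and DMSO wells.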
TRHR ag: qHTS for Small Molecule Agonists and Allosteric Enhancers of Human TRH Receptor: Primary Screen for Agonists; Thyrotropin-releasing hormone receptor (Homo sapiens), P34981; TRHR cells, calcium flux fluo-8, FDSS agonist mode; activation, % at 2 µM; 360,000 tested, 0.18% active; further: 0% is about no effect
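Fluo-8-loaded TRHR cells; 10 s baseline, compound added, kinetic Ca2+ fluorescence read 1/s, agonist mode.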
D1 potentiator: Potentiators of Human D1 Dopamine Receptor: qHTS. HEK293 TREx D1 cells, calcium flux, dopamine EC20 potentiation. potentiation, % at 10 µM. 360,000 tested, 0.036% active. AID 504651, 2011; in the data active means potentiation above about 30%; further: 0% is about no effect
* marks the source's active call; other numbers are inactive results; / = no result shown. A selection: hits, their analogues and other compounds. The true share with any hit is near 3.6%. Unless noted, no stated cut-off is given here; in the data, active means activation above about 30%; inactive means the rest.

SMILES | D1 ag | TRHR enhancer | D1 antag | LDHA block | TRHR ag | D1 potentiator
CCCN1C(=O)/C(=C/C=C2\N(CC)c3ccccc3C2(C)C)SC1=S | 63* | 1 | 0 | -7 | 24 | -2
CCC(NC(=O)c1cccnc1)C12CC3CC(CC(C3)C1)C2 (stereo unspecified) | / | / | / | 0 | / | /
O=C(Nc1ccc(Br)cc1)c1ccc(N2C(=O)C3CCCCC3C2=O)cc1 (stereo unspecified) | 4 | 3 | -37* | -7 | 1 | -6
CNCc1cc(Br)c(OCC(=O)Nc2ccccc2OC)c(OC)c1 | 14 | 4 | 3 | -9 | 2 | -4
NC(=O)CSS(=O)(=O)O | / | / | / | -6 | / | /
Cc1cc(/C=N/NC(=O)COc2cccc3cccnc23)c(C)n1-c1ccc(O)cc1 | 0 | 5 | -15 | -3 | 1 | 5
O=C(CSCc1ccc(Cl)cc1)Nc1cccc(C(=O)O)c1 | 1 | 38* | -4 | -6 | 1 | 4
CCN(CC)S(=O)(=O)c1ccc(NC(=O)Nc2cccc(C(F)(F)F)c2)cc1 | 16 | -2 | -32* | 1 | 2 | -1
CCCC(O)(CCN1CCCCC1)c1ccc(OCC)cc1 (stereo unspecified) | 3 | -2 | -10 | -1 | 0 | -2
CCOc1ccc(NC(=O)CSc2oc(-c3ccc(C)cc3)nc2S(=O)(=O)c2ccc(C)cc2)cc1 | 44* | 8 | 15 | 5 | 0 | 0
Cc1ccc2c(c1)c1c(c(=O)n(-c3ccccc3C)c(=O)n1CC(=O)c1ccc(Cl)cc1)n2C | 4 | 2 | -32* | 1 | 0 | -2
CN1CCc2c(sc(NC(=O)c3ccc(S(=O)(=O)N4CCc5ccccc54)cc3)c2C(N)=O)C1 | 5 | 12 | 3 | / | 7 | -8
Cc1ccc(Oc2ccc(NC(=O)c3nn(C)c(=O)c4ccccc34)cc2)cc1 | / | / | / | 6 | / | /
CC(C)OCCCNc1ncnc2c1cnn2-c1ccccc1 | 0 | 33* | -37* | -5 | 0 | -2
Cc1cc(-c2nnc(SCC(=O)c3ccc(Cl)cc3)o2)no1 | 9 | 4 | -33* | 1 | -1 | -6
O=C(CSc1nnc(Cn2c(=O)sc3ccccc32)n1-c1ccccc1)NCc1ccco1 | 0 | 40* | -1 | -2 | 0 | -4
CN(c1ccc(OCCOc2ccccc2Cl)cc1)S(=O)(=O)c1ccccc1 | / | / | / | -1 | / | /
COCCCNCCOc1ccccc1-c1ccccc1 | 14 | -1 | -44* | 8 | 0 | -9
CN(C)c1ccc(C(=O)NN2C(=O)c3ccccc3C2=O)cc1 | 0 | 0 | -32* | -6 | 0 | -4
CCCCN(CC)Cc1c(C)[nH]c2c(C)cc(C)cc2c1=O | / | / | / | 4 | / | /
COc1ccc(CNC(=O)COc2ccc(C(=O)c3ccc(F)cc3)cc2)cc1 | 10 | -6 | -30* | -12 | 0 | -1
CCC(=O)c1ccc(OC(=O)Cc2ccc(OC)cc2)cc1 | 2 | 38* | -33* | -12 | 1 | -9
Cn1cnc(S(=O)(=O)N2CCN(c3cccc(Cl)c3)CC2)c1 | -2 | 9 | -8 | 0 | 0 | 1
Cc1nnc(SCc2cc(=O)[nH]c(Nc3nc(C)c4cc(C)c(C)cc4n3)n2)s1 | 0 | 1 | -73* | -7 | -1 | -2
O=[N+]([O-])c1ccccc1CN1CCN(Cc2c[nH]c3ccccc23)CC1 | 19 | 20 | -30* | -19 | 2 | -10
Cc1cccc(-c2nc3ccccc3s2)c1 | / | / | / | 1 | / | /
O=C(Nc1ccc(Cl)cc1)N1CCC(c2nc(-c3cccs3)no2)CC1 | 17 | -14 | -46* | -3 | 0 | -12

From PubChem BioAssay
